This is one part of a sample in which hits are shown more often than they occur.
Tgondii IFNg: T. gondii growth inhibition under IFN-gamma; AID 1259416; activity change, negative = inhibition, % (test concentration not listed); 3.8% of 69,000 active; Toxoplasma gondii growth in IFN-gamma-treated host cells; hits give low values; in the data active means activity change below about -70%, passing the limit was not always enough;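 further: host cells are HeLa cells infected with Toxoplasma gondii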
Of the large screens only hits and unclear results are named; the others gave an inactive call; ! = not confirmed by another sample.

O=C(NC(=O)c1ccccc1O)c1ccoc1	Tgondii IFNg -84
COc1cccnc1C(=O)N1CCOC(c2ccc(Cl)c(Cl)c2)C1 (centres undefined)	none
COc1ccccc1S(=O)(=O)N(C)C[C@@H]1OCc2ccccc2-c2ccccc2C(=O)N([C@@H](C)CO)C[C@H]1C	none
O=C1Cc2c([nH]c3ccc([N+](=O)[O-])cc23)-c2ccccc2N1	Tgondii IFNg -74
COCCn1cnc(-c2nc(C(=O)N3CCCC3)c3ccccn23)c1	none
COc1ccc(-c2cc(F)c(OC)c(F)c2)cn1	none
COc1cccc(-c2ccc(C3[C@@H]4CN(S(=O)(=O)Cc5ccccc5)C[C@H]3N4)cc2)c1 (some centres undefined)	Tgondii IFNg -81
C[C@H](CO)N1C[C@H](C)[C@@H](CN(C)C(=O)Nc2cccc(Oc3ccccn3)c2)OCc2cnnn2CCCC1=O	none
Clc1ccc(C2CN(Cc3cnc(CC4CCCC4)[nH]3)CCO2)cc1 (centres undefined)	none
CN1CC2(CCCN(C(=O)c3ccccc3-c3ncc[nH]3)CC2)OC1=O (centres undefined)	none
CC(C)C(OC(=O)c1ccco1)C(=O)NCc1ccc2c(c1)OCO2 (centres undefined)	none
Cc1ccc(C2c3[nH]c4ccccc4c3CCN2C(=O)c2ccccc2Cl)cc1 (centres undefined)	Tgondii IFNg -118
COc1ccc(-c2nc(NCCN3CCOCC3)c3ccccc3n2)cc1	none
COc1cccc(CNC(=O)[C@@H]2[C@@H](CO)[C@@H]3Cn4c(ccc(-c5cncnc5)c4=O)[C@@H]3N2C)c1	none
COc1cc(-c2cccc(-n3cccn3)c2)ccc1NC(C)=O	none
CC(C)Nc1n[nH]c2nc(C3CCN(C(=O)C(C)C)CC3)cc(C(F)(F)F)c12	none
O=C(c1cccc(F)c1)N1CCC2(CC1)Nc1cc(F)ccc1-n1cccc12	none
CC(C)COc1ccccc1CN(C)C(=O)Cc1ccncc1	none
Cc1cc(Nc2nccs2)cc(C2CCCN2C(=O)CCCc2ccc(F)cc2)n1 (centres undefined)	none
C[C@@H]1CN([C@H](C)CO)C(=O)c2cc(NS(=O)(=O)c3cccs3)ccc2O[C@@H](C)CCCCO[C@H]1CN(C)Cc1ccc(Cl)c(Cl)c1	none
Cc1ccc(C(=O)N2CCCC(c3[nH]ncc3-c3ccc(F)cc3)C2)c(=O)n1C (centres undefined)	none
CC(C)CN1C(=O)CCc2cc(NS(=O)(=O)c3ccc(F)cc3F)ccc21	none
CC(C)N1CCC(CNC(=O)CC2=CCCCC2)C1 (centres undefined)	none
O=C(c1cccs1)N1CCC(n2nc(-c3cccs3)ccc2=O)CC1	none
CN(C)CC(=O)N1CCOC2C(COc3ncccn3)CCC21 (centres undefined)	none
CNCCC=C1c2ccccc2CCc2ccccc21	Tgondii IFNg -88!
Cc1cccn2cc(-c3ccc(NC(=O)CNC(=O)c4ccccc4)cc3)nc12	none
O=C(COc1cccc(-n2cnnc2)c1)N1CCOCC1	Tgondii IFNg -85
Cc1[nH]cnc1CN1CCc2[nH]cnc2C1c1ccc(F)cc1Cl (centres undefined)	none
CCOC(=O)c1cc(-c2ccccc2)sc1NC(=O)c1ccc(Cl)cc1	none
COc1ccc(-c2nc(-c3cc4cc(OC)ccc4oc3=O)cs2)cc1	none
CCOc1ccc2[nH]c(=O)c(CNCCO)cc2c1	Tgondii IFNg -101
COc1ccc(CN2CCc3nc(N4CCOCC4)nc(NC4CC4)c3C2)cc1	none
CCN1CCC2(CC1)NCCc1c2[nH]c2ccc(OC)cc12	none
Cc1nc(-c2ccccc2)nc2c1CCN(c1ncc(F)cn1)CC2	none
COc1ccc(CN(C)Cc2n[nH]c3c2CCCC3)cc1Cc1c(C)noc1C	none
COc1ccc(-c2c(N)n[nH]c2C)cc1OC	none
CN(C)C(=O)C[C@H]1CC[C@@H]2[C@H](COC[C@H](O)CN2C(=O)c2ccncc2)O1	none
CC1c2cccn2CCN1Cc1ccc(Sc2nncn2C)o1 (centres undefined)	none
C[C@@H]1CCCCO[C@@H](CN(C)C(=O)C2CCCCC2)[C@H](C)CN([C@H](C)CO)C(=O)c2cc(NS(=O)(=O)c3ccccc3)ccc2O1	none
Cc1ccc(NC(=O)c2nnn(Cc3nc(-c4cccc(Cl)c4)oc3C)c2C)cc1F	none
CCCNC(=O)N1[C@H](C#N)[C@@H](c2ccccc2-c2ccc(OC)cc2)[C@@H]1CO	none
O=C(NC1CCc2[nH]ncc2C1)c1cccc(CC2CCNCC2)c1 (centres undefined)	none
COC(=O)CCn1c(-c2cccnc2C)cc2cccnc21	none
C[C@@H]1CCCCO[C@@H](CN(C)C(=O)c2ccncc2)[C@@H](C)CN([C@H](C)CO)C(=O)c2cc(NS(=O)(=O)c3cccs3)ccc2O1	none
COc1ccc(C)cc1Nc1nc(-c2nnc(-c3ccc(Cl)cc3)o2)nc2ccccc12	none
COc1ccc(-n2c(SCC#N)nnc2-c2cccnc2)cc1	none
COC(=O)C1(Cc2ccccc2F)NC(=O)CC2CCC1N2Cc1ccccc1 (centres undefined)	Tgondii IFNg -77
CC1=NN(C2=NS(=O)(=O)c3ccccc32)C(C)(O)C1 (centres undefined)	none
C[C@H](CO)N1C[C@H](C)[C@@H](CN(C)Cc2ccc(Cl)c(Cl)c2)OCCCC[C@H](C)Oc2ccc(NS(=O)(=O)c3cccs3)cc2C1=O	Tgondii IFNg -173

Assay outcomes from PubChem.
